# Screens as filed in PubChem BioAssay.
# CHX counter: Cycloheximide Counterscreen for Small Molecule Inhibitors of Shiga Toxin; hit rate 12% among 300,000; max response, %; cell reporter, cycloheximide protein synthesis inhibition counterscreen; AID 2314, 2010; in the data active means max response mostly above about 13%, no sharp cut-off; inactive means mostly below about 14%; further: read at 38.3 µM for the half of the compounds with a filed dose
# SARS PLpro yeast: qHTS of Yeast-based Assay for SARS-CoV PLP. hit rate 0.19% among 330,000. Potency, µM (titrated, usually from 32.9 µM), usual class: activators. AID 485353, 2010. S. cerevisiae expressing SARS-CoV PLpro, growth rescue; calls by dose curve; further: nearly all actives have a fitted effect of over 55% in size
# Pf growth 96h: Primary qHTS for delayed death inhibitors of the malarial parasite plastid, 96 hour incubation; P. falciparum luciferase reporter growth, 96 h; Potency, µM (series often up to 28.7 µM), most hits filed as inhibitors; hit rate 6.9% among 320,000; AID 504834, 2011
#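 Parasite growth measured via integrated firefly luciferase reporter in P. falciparum. Infected erythrocytes at 2% hematocrit, 0.05% parasitemia final were treated 96 hours at 37 C under 5% CO2, and luminescence was read.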
# Pf growth 48h: Primary qHTS for delayed death inhibitors of the malarial parasite plastid, 48 hour incubation. Potency, µM (highest dose often 28.7 µM), most hits filed as inhibitors. hit rate 5.9% among 310,000. AID 504832, 2011. P. falciparum luciferase growth in erythrocytes, 48 h
#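 A one-generation exposure of luciferase-tagged malaria parasites in RPMI 1640/Albumax erythrocyte culture, 37 C and 5% CO2. Inhibition is inferred from decreased luminescence after adding detection reagent.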
# Shiga inhibitor: A qHTS for Small Molecule Inhibitors of Shiga Toxin | Vero cells, Shiga toxin protein synthesis inhibition reporter | hit rate 9.2% among 290,000 | inhibition, % at 38.7 µM; in the data active means inhibition mostly above about 28%, no sharp cut-off; inactive means mostly below about 43%
# NS1 function inh: qHTS Assay for Inhibitors of Influenza NS1 Protein Function | hit rate 0.4% among 270,000 | Potency, µM (series often up to 46.1 µM); calls by dose curve; further: actives are rising curves; nearly all actives have a fitted effect of over 50% in size
#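 OD600 was taken as the measure of yeast growth restored by compound in an NS1-expressing S. cerevisiae strain. Cells had been washed out of glucose medium and diluted 1:100 into galactose -URA medium, pH 6.0.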
# A number is an active result; n = inactive; u = inconclusive; x = not tested or not shown. In the library only some 21% were active in any assay of this set; here they are far more common. Unless noted, the call rests on the fitted dose curve; in most records, active means well fitted inhibition curve with a large enough effect; inconclusive means small, poorly fitted or top-dose-only effect, or another doubt; inactive means no such curve, though single readings can be large or run the other way.
SMILES,CHX counter,SARS PLpro yeast,Pf growth 96h,Pf growth 48h,Shiga inhibitor,NS1 function inh
Cc1ccc(CNC(=O)Cc2ccc(Br)cc2)cc1,n,n,n,n,n,n
COc1ccccc1CC1CC(=O)N(c2ccccc2)C1=O (configuration not stated),n,n,9.3µM,n,n,n
Nc1[nH]c(N=NC(=O)c2ccc(Cl)cc2)c2ccccc12,32,n,u,n,95,n
Cc1cc(SCC(=O)OCC(=O)N(CCC#N)c2ccccc2)nc2ccccc12,x,x,n,n,x,x
CN(Cc1ccccc1)c1nc2c(c(=O)n(C)c(=O)n2C)n1CCSc1ncccn1,n,n,u,10µM,n,n
CNC(=S)N(CCc1c(C)[nH]c2ccc(C)cc12)Cc1cc(OC)c(OC)c(OC)c1,n,n,10µM,n,n,n
Fc1ccc(COc2ccccc2CNCc2ccncc2)cc1,n,n,u,u,n,n
COc1ccccc1C(=O)NCCn1cc(SCC(=O)NCC2CCCO2)c2ccccc21 (configuration not stated),n,x,10µM,u,n,n
CC(C)CN(CCCNC(=O)CN1C(=O)COc2ccc(S(=O)(=O)N3CCCCCC3)cc21)CC(C)C,n,u,u,u,n,n
NS(=O)(=O)Oc1ccccc1,n,n,n,n,n,n
O=C(Nc1ccc(N2CCOCC2)c(Cl)c1)c1ccc(Cl)cc1,32,n,n,n,52,x
CCCN1C(=O)N(c2cccc(C)c2)C(C)(O)CC1(C)C (configuration not stated),n,n,u,n,n,n
CCSc1ccccc1C(=O)NCc1ccc2c(c1)OCO2,n,n,n,n,n,n
CCOC(=O)N1CCN(C(=O)Nc2cccc(Cl)c2)CC1,n,n,12µM,x,n,n
CCCCC/C=C/C1=CC(=O)C[C@H](c2ccc(OC)c(OC)c2)C1,x,n,u,u,x,x
CC(CN1CCCC1)OC(=O)c1ccc(F)cc1 (configuration not stated),n,n,u,n,n,n
Clc1ccccc1CSc1cc2c(nn1)-c1ccccc1CC2,42,n,n,n,165,n
CCC(=O)Nc1ccc(C(=O)NNC(=O)c2cccc(C)c2)cc1,n,n,n,x,n,n
CCOC(=O)C1(Cc2ccccc2Cl)CCN(C(=O)c2cnccn2)CC1,50,n,9.3µM,n,94,n
CCn1cc(SCC(=O)NC2CCCC2)c2ccccc21,n,n,u,7.4µM,n,n
O=C(N/N=C/c1ccc2c(c1)OCO2)c1ccc(NC(=O)c2ccc(F)cc2)cc1,n,n,n,2.3µM,n,n
Cc1cc(C)cc(NC(=O)CSc2nnnn2-c2cccnc2)c1,n,n,n,n,n,n
CCOC(=O)c1sc(=S)n(-c2ccc(OC)cc2)c1C,n,n,u,13µM,n,n
Cc1cccc(OCC(=O)O/N=C(\N)c2ccccn2)c1C,28,n,n,n,65,n
C/C(=N/NC(=O)c1ccncc1)c1ccccc1,n,n,n,n,x,n
SMILES,CHX counter,SARS PLpro yeast,Pf growth 96h,Pf growth 48h,Shiga inhibitor,NS1 function inh
COc1ccc(C(=O)NCc2ccc3c(c2)OCO3)cc1S(=O)(=O)N1CCCC1,x,n,u,n,x,x
COc1ccc(OC)c(C(=O)N/N=C/c2ccccn2)c1,30,n,n,n,76,n
Cc1cccc(N(CC(=O)NCc2ccc(F)cc2)C(=O)c2ccco2)c1,n,n,n,n,n,n
COc1cccc(N2CCN(CC(=O)NC(=O)NC3CCCCC3)CC2)c1,x,n,n,n,x,x
CCC(=O)Nc1cccc(-c2cnc3ccccc3n2)c1,47,n,u,x,36,n
Cc1ccc(-c2nnc(COC(=O)c3cc(=O)[nH]c4ccccc34)o2)cc1,n,n,n,n,n,n
O=C1CCN(CCc2ccccc2)CCN1C(CSc1ccc(Br)cc1)Cc1ccccc1 (configuration not stated),n,x,x,x,n,x
CN(C)S(=O)(=O)Nc1ccc2c(c1)Cc1ccccc1-2,29,n,x,n,107,n
O=C(N/N=C/c1c(O)n(CCc2ccccc2)c(=O)[nH]c1=O)c1ccccc1,30,n,n,n,31,n
